Records with an inconclusive call do not appear. Entries that show only a call come without a potency. A number with no mark means an inactive call. The source made the active and inactive calls. The call rests on the fitted dose curve; in most records, active means well fitted activation curve with a large enough effect in the signal ratio in the repeat runs (not every such curve was filed as active); inconclusive means weak or mixed curves; inactive means flat fitted curve, though single readings scatter; the % refers to the signal ratio.

A short description of one test: qHTS assay to identify small molecule agonists of H2AX (AID 1224845). Further: potency means the concentration at half of the fitted maximal effect. Particulars: CHO-K1 phospho-H2AX Ser139 HTRF, 3 h; series mostly up to 154 µM. The gist of the method:
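Wild-type CHO-K1 cells plated overnight, then exposed 3 hr at 37C to compounds at 15 concentrations (0.76% DMSO). Lysed, then HTRF anti-pH2AX(S139)-cryptate/anti-H2AX-d2 detection after 24 hr at room temperature; emissions 665 and 620 nm.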
In general terms: In qHTS, concentration-response curves come from the screen itself.
With `CC(C)(C)c1cc(/C=C2\SC(=N)NC2=O)cc(C(C)(C)C)c1O`, the Potency result was “inactive”.

Consider `Clc1cc(Cl)c(-c2c(Cl)c(Cl)cc(Cl)c2Cl)cc1Cl`, for which the Potency result is “inactive”.

Regarding `O=C(O)c1cccc(Cl)n1`, the Potency entry was “inactive”.

For the compound `CCCCCCCCCCCCCc1ccccc1`, the Potency result is “inactive”.

As to `C/C=C/c1ccc(OC)c(OC)c1`, the Potency result is “inactive”.

For `O=C(O)CCCCCCC(=O)O`, the Potency entry is “inactive”.

For `Cc1cc(C)c(C=O)c(C)c1`, the Potency entry is “inactive”.

Take `CCC(C)C(=O)OC` (centres undefined): the Potency result was “inactive”.

As to `CC1(C)C(=O)N(CO)C(=O)N1CO`, the Potency result was “inactive”.

With `CCCCCCCC(C)=O`, the Potency entry is “inactive”.

Consider `CCCCC(CC)COC(=O)c1ccc(O)cc1` (centres undefined), for which the Potency entry is “inactive”.

Turning to `C=C/C=C/C=C/CCCCC`, the activation (H2AX phosphorylation) was 0.418% [at 31.6 µM].

Take `Clc1nc2ccccc2s1`: the Potency result is “inactive”.

Turning to `COc1nccnc1CC(C)C`, the Potency entry is “inactive”.

With `CCOB(OCC)OCC`, the Potency entry was “inactive”.

In the case of `CC1CCCCN1CCCOC(=O)c1ccc(OC2CCCCC2)cc1` (centres undefined), the Potency entry is “inactive”.

As for `Oc1c(Br)cc(Br)c2cccnc12`, the Potency is 55.2 µM (active).

As to `CCC(=O)CC(C)CC` (centres undefined), the activation (H2AX phosphorylation) was 0.83% [at 0.582 µM].

In the case of `CCCCCCCCCCc1ccccc1`, the Potency result is “inactive”.

`CC(C)=CC1CC(C)CCO1` (centres undefined): the Potency result was “inactive”.

On to `CCc1ccc(O)c(C(C)(C)C)c1`, for which the Potency result is “inactive”.

As to `CCC(C)c1ccccc1` (centres undefined), the Potency result is “inactive”.

Take `Clc1cccnc1`: the Potency result was “inactive”.

As to `CNC(=S)NN`, the Potency was 89.8 µM (active).

For the compound `Cc1cc(=O)[nH]c(=O)[nH]1`, the Potency entry was “inactive”.

Turning to `CC(=O)OC1CCCCC1`, the Potency entry is “inactive”.

`O=S(=O)(O)CCCN1CCOCC1`: the Potency result is “inactive”.

Take `Cc1cn[nH]c1`: the Potency result was “inactive”.

Consider `CC(CN(C)C)CN1c2ccccc2CCc2ccccc21` (centres undefined), for which the Potency entry was “inactive”.

As to `O=Cc1ccc(F)cc1`, the Potency entry was “inactive”.

The next test is described as follows: qHTS assay to identify small molecule agonists of the hypoxia (HIF-1) signaling pathway (AID 1224846). Particulars: HRE-bla ME-180 cells, beta-lactamase ratio, 17 h; series mostly up to 76.8 µM. Put shortly: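 A low-serum medium (0.5% dialyzed FBS) holding 2,000 HRE-bla ME-180 cells per well is preincubated for 5 hrs, dosed with compounds by pintool, and kept a further 17 hrs at 37C, 5% CO2 before CCF4-AM FRET detection of beta-lactamase.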
In the case of `O=S(=O)(O)c1cc(S(=O)(=O)O)c2ccc3c(S(=O)(=O)O)cc(S(=O)(=O)O)c4ccc1c2c43`, the activation was -0.0206% [at 15.8 µM].

Consider `Clc1cc(Cl)c(-c2c(Cl)c(Cl)cc(Cl)c2Cl)cc1Cl`, for which the result was inactive.

Regarding `O=C(O)c1cccc(Cl)n1`, the outcome was inactive.

As for `CCCCCCCCCCCCCc1ccccc1`, the result was inactive.

For `CCCCCCC(C)OC(=O)COc1nc(F)c(Cl)c(N)c1Cl` (centres undefined), the result was inactive.

Regarding `C/C=C/c1ccc(OC)c(OC)c1`, the result was inactive.

Consider `O=C(O)CCCCCCC(=O)O`, for which the result was inactive.

In the case of `Cc1cc(C)c(C=O)c(C)c1`, the result was inactive.

Regarding `CCC(C)C(=O)OC` (centres undefined), the result was inactive.

Consider `CC1(C)C(=O)N(CO)C(=O)N1CO`, for which the outcome was inactive.

Take `CCCCCCCC(C)=O`: the outcome was inactive.

On to `C=C/C=C/C=C/CCCCC`, for which the activation was 0.434% [at 15.8 µM].

As to `Clc1nc2ccccc2s1`, the outcome was inactive.

As for `COc1nccnc1CC(C)C`, the outcome was inactive.

`CCOB(OCC)OCC`: the outcome was inactive.

Consider `CC1CCCCN1CCCOC(=O)c1ccc(OC2CCCCC2)cc1` (centres undefined), for which the result was inactive.

`CCC(=O)CC(C)CC` (centres undefined): the activation is 0.22% [at 0.291 µM].

With `c1ccc(Sc2ccccc2)cc1`, the result was inactive.

In the case of `CCCCCCCCCCc1ccccc1`, the result was inactive.

For `CC(C)=CC1CC(C)CCO1` (centres undefined), the outcome was inactive.

`CCc1ccc(O)c(C(C)(C)C)c1`: the result was inactive.

Consider `CCC(C)c1ccccc1` (centres undefined), for which the result was inactive.

On to `Clc1cccnc1`, for which the result was inactive.

For `Cc1cc(=O)[nH]c(=O)[nH]1`, the result was inactive.

For the compound `CC(=O)OC1CCCCC1`, the result was inactive.

In the case of `COC(=O)CC(C)CCC=C(C)C` (centres undefined), the result was inactive.

As to `O=S(=O)(O)CCCN1CCOCC1`, the outcome was inactive.

For `Cc1cn[nH]c1`, the result was inactive.

With `O=Cc1ccc(F)cc1`, the result was inactive.

(Values after PubChem BioAssay (Tox21).)
